# Results: ChEMBL document CHEMBL5606458, “ASAP - ZIKV NS2B-NS3 protease fluorescence single point” (2024)
# In all, about 2,700 compounds went through this assay and about 160 (5.9%) showed an effect of 50% or more. This is one part of a sample in which strong results are shown more often than they occur.
# Biological target: Nonstructural protein 3 (Zika virus) (UniProt A0A024AXB9)
# [1] = PRVABC59, Concentration 15.0 uM, Number of replicates 1.0
# [2] = PRVABC59, Concentration 50.0 uM, Number of replicates 1.0
# Nonstructural protein 3 (Zika virus), sequence (A0A024AXB9 as listed by the source): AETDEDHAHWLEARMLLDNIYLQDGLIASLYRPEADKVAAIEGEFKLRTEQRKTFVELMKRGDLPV
structure (smiles),measurement,setting,value
O=C(Nc1ccc(Br)c(C(F)(F)F)c1)c1cc(Cl)ccc1NS(=O)(=O)c1ccc(Oc2ccccc2Cl)cc1,inhibition,[1],29.1%
O=C(Nc1cccc(Cl)c1Br)c1cc(Cl)ccc1NS(=O)(=O)c1ccc(Oc2ccccc2Cl)cc1,inhibition,[1],25.4%
COc1cc(NC(=O)c2cc(Cl)ccc2NS(=O)(=O)c2ccc(Oc3ccccc3Cl)cc2)cc(OC)c1,inhibition,[1],24.1%
COc1ccc(NC(=O)c2cc(Cl)ccc2NS(=O)(=O)c2ccc(Oc3ccccc3Cl)cc2)cc1C(F)(F)F,inhibition,[1],51.3%
O=C(Nc1ccc(Br)cc1O)c1cc(Cl)ccc1NS(=O)(=O)c1ccc(Oc2ccccc2Cl)cc1,inhibition,[1],58.9%
Cc1ccc(NC(=O)c2cc(Cl)ccc2NS(=O)(=O)c2ccc(Oc3ccccc3Cl)cc2)cc1Br,inhibition,[1],43.3%
O=C(Nc1ccc(F)c(Br)c1)c1cc(Cl)ccc1NS(=O)(=O)c1ccc(Oc2ccccc2Cl)cc1,inhibition,[1],48.7%
COc1ccc(Cl)c(NC(=O)c2cc(Cl)ccc2NS(=O)(=O)c2ccc(Oc3ccccc3Cl)cc2)c1,inhibition,[1],25.8%
COc1ccc(-c2cc(NC(=O)c3cc(Cl)ccc3NS(=O)(=O)c3ccc(Oc4ccccc4Cl)cc3)[nH]n2)cc1,inhibition,[1],57.5%
CC(=O)Nc1ccc(NC(=O)c2cc(Cl)ccc2NS(=O)(=O)c2ccc(Oc3ccccc3Cl)cc2)c(C(F)(F)F)c1,inhibition,[1],23.4%
O=C(Nc1cc(Br)ccc1F)c1cc(Cl)ccc1NS(=O)(=O)c1ccc(Oc2ccccc2Cl)cc1,inhibition,[1],24.4%
COc1cc(NC(=O)c2cc(Cl)ccc2NS(=O)(=O)c2ccc(Oc3ccccc3Cl)cc2)ccc1Br,inhibition,[1],60.4%
O=Cc1ccc(N2CCC(C(=O)Nc3ccc(-n4cccn4)cc3)CC2)cc1,inhibition,[2],21.4%
Cn1cc(NC(=O)c2ccccc2-c2ccc(C(=O)O)nc2)cn1,inhibition,"PRVABC59, Concentration 49.5 uM, Number of replicates 2.0, Standard deviation 2.4498358087391408 %",-1.15%
same,inhibition,"PRVABC59, Concentration 99.01 uM, Number of replicates 2.0, Standard deviation 1.6656005687321722 %",-0.876%
same,inhibition,"PRVABC59, Concentration 198.0 uM, Number of replicates 2.0, Standard deviation 2.3203289956835937 %",3.27%
O=C(NCCc1c[nH]c2cccnc12)[C@@]1(c2ccc(F)cc2)CCCNC1,inhibition,"PRVABC59, Concentration 49.5 uM, Number of replicates 2.0, Standard deviation 1.1099611949443484 %",2.3%
same,inhibition,"PRVABC59, Concentration 99.01 uM, Number of replicates 2.0, Standard deviation 0.8664361984862207 %",-0.092%
same,inhibition,"PRVABC59, Concentration 198.0 uM, Number of replicates 2.0, Standard deviation 1.4816570758007732 %",-1.42%
O=C(c1cc(Cl)ccc1NS(=O)(=O)c1ccc(Oc2ccccc2Cl)cc1)N1CCN(C(=O)[C@@H]2CCCO2)CC1,inhibition,[1],-3.32%
CC(C)c1cccc(C(C)C)c1NC(=O)C1CCN(c2ccc(C=O)cc2)CC1,inhibition,[2],22.1%
O=Cc1ccc(N2CCC(C(=O)N3CCC(Cc4ccccc4)CC3)CC2)cc1,inhibition,[2],24.7%
CNC(=O)[C@H]1CCN(S(=O)(=O)c2ccc(Oc3ccccc3Cl)cc2)C1,inhibition,"PRVABC59, Concentration 49.5 uM, Number of replicates 2.0, Standard deviation 2.3503648629811855 %",6.33%
same,inhibition,"PRVABC59, Concentration 99.01 uM, Number of replicates 2.0, Standard deviation 2.692773952478603 %",8.32%
same,inhibition,"PRVABC59, Concentration 198.0 uM, Number of replicates 2.0, Standard deviation 0.3043636351088153 %",5.71%
CC(=O)N1CCC(N(C)C(=O)c2cc(Cl)ccc2NS(=O)(=O)c2ccc(Oc3ccccc3Cl)cc2)CC1,inhibition,[1],11.3%
Cc1cc(CO)c2cccc(CC(=O)NCCc3ncc[nH]3)c2n1,inhibition,"PRVABC59, Concentration 49.95 uM, Number of replicates 2.0, Standard deviation 0.020358613704702253 %",12.5%
same,inhibition,"PRVABC59, Concentration 99.9 uM, Number of replicates 2.0, Standard deviation 0.02544995300481825 %",32.3%
O=C(Nc1cnc(Cl)c(Br)c1)c1cc(Cl)ccc1NS(=O)(=O)c1ccc(Oc2ccccc2Cl)cc1,inhibition,[1],23%
O=C(Nc1ncc(Br)cc1O)c1cc(Cl)ccc1NS(=O)(=O)c1ccc(Oc2ccccc2Cl)cc1,inhibition,[1],55.3%
COc1ncc(Br)cc1NC(=O)c1cc(Cl)ccc1NS(=O)(=O)c1ccc(Oc2ccccc2Cl)cc1,inhibition,[1],22.9%
O=C(Nc1ncc(F)cc1Br)c1cc(Cl)ccc1NS(=O)(=O)c1ccc(Oc2ccccc2Cl)cc1,inhibition,[1],23.4%
CCc1cc(Br)ccc1NC(=O)c1cc(Cl)ccc1NS(=O)(=O)c1ccc(Oc2ccccc2Cl)cc1,inhibition,[1],41.5%
O=C(Nc1ncc(Br)nc1Cl)c1cc(Cl)ccc1NS(=O)(=O)c1ccc(Oc2ccccc2Cl)cc1,inhibition,[1],16.8%
COc1ncc(NC(=O)c2cc(Cl)ccc2NS(=O)(=O)c2ccc(Oc3ccccc3Cl)cc2)cc1Br,inhibition,[1],67.3%
COc1cc(Br)ccc1NC(=O)c1cc(Cl)ccc1NS(=O)(=O)c1ccc(Oc2ccccc2Cl)cc1,inhibition,[1],56.4%
COc1cc(Cl)c(C)cc1NC(=O)c1cc(Cl)ccc1NS(=O)(=O)c1ccc(Oc2ccccc2Cl)cc1,inhibition,[1],22.4%
COc1ccc(CNC(=O)c2cc(Cl)ccc2NS(=O)(=O)c2ccc(Oc3ccccc3Cl)cc2)cc1F,inhibition,[1],26.5%
O=C(c1cc(Cl)ccc1NS(=O)(=O)c1ccc(Oc2ccccc2Cl)cc1)N1CCN(c2ncccn2)CC1,inhibition,[1],7.48%
O=Cc1ccc(N2CCC(C(=O)Nc3ccccc3I)CC2)cc1,inhibition,[2],24.9%
O=Cc1ccc(N2CCC(C(=O)Nc3ccc(Br)c(Cl)c3Cl)CC2)cc1,inhibition,[2],20.9%
CC(C)(C)N(C[C@H](O)c1ccc(O)c(CO)c1)C(=O)c1cc(Cl)ccc1NS(=O)(=O)c1ccc(Oc2ccccc2Cl)cc1,inhibition,[1],14.6%
COc1ccccc1OCCCN(C)C(=O)C1CCN(c2ccc(C=O)cc2)CC1,inhibition,[2],22.6%
CC(C)(COC(=O)c1cccc(F)c1)NC(=O)c1cc(N)cc(Cl)c1,inhibition,"PRVABC59, Concentration 49.5 uM, Number of replicates 2.0, Standard deviation 1.1247891306000573 %",3.45%
same,inhibition,"PRVABC59, Concentration 99.01 uM, Number of replicates 2.0, Standard deviation 1.4129417390724304 %",5.8%
same,inhibition,"PRVABC59, Concentration 198.0 uM, Number of replicates 2.0, Standard deviation 1.2082537148179389 %",9%
NCc1cccc(NC(=O)C2CN(C(=O)OCc3ccccc3)C2)c1,inhibition,"PRVABC59, Concentration 49.5 uM, Number of replicates 2.0, Standard deviation 0.7047125451631892 %",1.12%
same,inhibition,"PRVABC59, Concentration 99.01 uM, Number of replicates 2.0, Standard deviation 1.0691153353532887 %",3.88%
same,inhibition,"PRVABC59, Concentration 198.0 uM, Number of replicates 2.0, Standard deviation 0.2800776094724739 %",10.1%
O=Cc1ccc(N2CCC(C(=O)NCCNC(=O)c3ccccc3Cl)CC2)cc1,inhibition,[2],20.1%
CC(=O)N[C@@H](CCCN)C(=O)Nc1cccc2c(CO)cc(C)nc12,inhibition,"PRVABC59, Concentration 49.95 uM, Number of replicates 2.0, Standard deviation 2.340889239911572 %",9.01%
same,inhibition,"PRVABC59, Concentration 99.9 uM, Number of replicates 2.0, Standard deviation 2.049858170273299 %",41.2%
Cc1cc(CO)c2cccc(C[C@H](NC(=O)Cc3cccc(CN)c3)C(=O)O)c2n1,inhibition,"PRVABC59, Concentration 49.95 uM, Number of replicates 2.0, Standard deviation 1.661005908968333 %",-1.72%
same,inhibition,"PRVABC59, Concentration 99.9 uM, Number of replicates 2.0, Standard deviation 1.2746087015891263 %",6.96%
CC(=O)N[C@@H](CCCCN)C(=O)Nc1cccc2c(CO)cc(C)nc12,inhibition,"PRVABC59, Concentration 49.95 uM, Number of replicates 2.0, Standard deviation 2.062511665720634 %",70.2%
same,inhibition,"PRVABC59, Concentration 99.9 uM, Number of replicates 2.0, Standard deviation 0.26572610179233236 %",93.5%
CC(=O)N[C@@H](CCCN)C(=O)Nc1ccccc1Cc1cccc2c(CO)cc(C)nc12,inhibition,"PRVABC59, Concentration 49.95 uM, Number of replicates 2.0, Standard deviation 1.2164295290794762 %",11.2%
same,inhibition,"PRVABC59, Concentration 99.9 uM, Number of replicates 2.0, Standard deviation 0.5089666913167087 %",30.6%
CC(=O)N[C@@H](CCCCN)C(=O)Nc1ccccc1Cc1cccc2c(CO)cc(C)nc12,inhibition,"PRVABC59, Concentration 49.95 uM, Number of replicates 2.0, Standard deviation 1.4556435772845158 %",-3.65%
same,inhibition,"PRVABC59, Concentration 99.9 uM, Number of replicates 2.0, Standard deviation 0.5191459981690598 %",11.6%
CC(=O)N[C@@H](Cc1ccc(CN)cc1)C(=O)Nc1cccc2c(CO)cc(C)nc12,inhibition,"PRVABC59, Concentration 49.95 uM, Number of replicates 2.0, Standard deviation 1.5120886598590335 %",62.5%
same,inhibition,"PRVABC59, Concentration 99.9 uM, Number of replicates 2.0, Standard deviation 0.31634008358167093 %",95.8%
Cn1cc(CNC(=O)c2ccccc2[C@@H]2CCCNC2)cn1,inhibition,"PRVABC59, Concentration 49.5 uM, Number of replicates 2.0, Standard deviation 1.3820269413959925 %",-1.82%
same,inhibition,"PRVABC59, Concentration 99.01 uM, Number of replicates 2.0, Standard deviation 1.129463511127855 %",-0.227%
same,inhibition,"PRVABC59, Concentration 198.0 uM, Number of replicates 2.0, Standard deviation 0.6425212666298173 %",0.6%
